Source: PubChem BioAssay
GALK inhibitor = inhibits human galactokinase | Potency, µM (doses to about 57.5 µM), without a hit: at the highest dose activity, negative = inhibition, most hits filed as inhibitors | P51570 | 44,000 tested, under 10 active | recombinant GALK, Kinase-Glo ATP luminescence, 1 h | AID 1347072;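 further: plate controls were full GALK reaction for no effect and reaction lacking GALK for full effect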
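Reactions with and without enzyme served as controls. GALK at 5 nM phosphorylates 100 uM galactose using 35 uM ATP (HEPES pH 8.0, Mg2+) for 1 h at RT, with luminescence read 10 min after adding Kinase-Glo Plus.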
B2AR arrestin ag = beta-arrestin recruitment by human beta2-adrenergic receptor ligands; 44,000 tested, under 10 active; HTLA Tango cells, beta-arrestin recruitment, luciferase luminescence, 18 h; Potency, µM (highest dose often 46.1 µM), usual class: activators;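 further: potency means the concentration at half of the fitted maximal effect; 0% = DMSO and full agonism = EC100 isoproterenol or metaproterenol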
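Tango cell line, 1% FBS DMEM; cpd titration up to 46 microM; 18 hr, 37 degrees C, 5% CO2. Luciferin/ATP substrate mix added, 15 min RT, luminescence. %Activity, CRC fitting, curve-class categorization.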
FH mod = Identification of activators of human fumarate hydratase by quantitative high-throughput screening. Potency, µM (series often up to 79.9 µM), without a hit: at the highest dose activity change, negative = inhibition, usual class: inhibitors. 54,000 compounds, 0.22% hits. FH coupled MDH/diaphorase resazurin fluorescence, 15 min; further: potency means the concentration at half of the fitted maximal effect; on the % scale 0 is the no-effect control and ±100 the full control effect; the screen sought activators but most active calls are inhibition curves; nearly all actives have a fitted effect of over 45% in size
Target sequence (P07954 whole entry, looked up): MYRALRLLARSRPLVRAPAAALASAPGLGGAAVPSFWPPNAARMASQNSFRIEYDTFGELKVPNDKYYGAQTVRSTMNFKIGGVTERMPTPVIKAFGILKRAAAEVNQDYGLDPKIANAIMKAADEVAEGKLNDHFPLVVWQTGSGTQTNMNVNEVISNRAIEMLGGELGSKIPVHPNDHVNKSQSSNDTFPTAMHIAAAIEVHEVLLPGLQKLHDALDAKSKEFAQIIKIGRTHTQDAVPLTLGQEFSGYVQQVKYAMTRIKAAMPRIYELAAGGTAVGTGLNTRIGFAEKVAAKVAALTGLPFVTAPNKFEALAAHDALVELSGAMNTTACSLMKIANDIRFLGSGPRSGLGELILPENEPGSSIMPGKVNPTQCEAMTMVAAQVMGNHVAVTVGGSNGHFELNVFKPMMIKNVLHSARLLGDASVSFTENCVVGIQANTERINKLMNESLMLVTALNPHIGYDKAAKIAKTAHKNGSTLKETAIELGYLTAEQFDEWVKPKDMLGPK
GALC G270D act = enhancers of human galactocerebrosidase G270D mutant activity in cells; P54803; 145M-Twi-hGALC-G270D cells (Twitcher mouse brain line with human GALC G270D), HMU-beta-Gal fluorescence, 48 h; Potency, µM (titrated, usually from 57.5 µM), hits mostly activators; 45,000 compounds, 0.1% hits; AID 1159614; further: potency means the concentration at half of the fitted maximal effect; 0% is about no effect; nearly all actives have a fitted effect of over 65% in size
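Fluorogenic HMU-b-Gal hydrolysis (0.1 mM final, pH 5.2 citrate-phosphate with 1 mg/mL sodium taurocholate; carbonate stop buffer) measures mutant GALC activity after compound treatment of live 145M-Twi Twitcher brain cells stably carrying human GALC-G270D, with wild-type GALC line alongside; activation sought.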
NTMT1 inh = blocks human N-terminal methyltransferase 1 activity; 59,000 compounds, 2.5% hits; NTMT1 MTase-Glo SAH luminescence, purified enzyme; Potency, µM (highest dose often 114 µM), inactives show at the highest dose activity change, negative = inhibition, usual class: inhibitors; AID 1645870;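 further: potency means the concentration at half of the fitted maximal effect; plate controls were DMSO vehicle for no effect and no enzyme for full effect; nearly all actives have a fitted effect of over 65% in size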
PTAP-TSG101 blk = TSG101-PTAP interaction inhibition, HIV-1 budding. 44,000 tested, under 10 active. Q99816. AID 1347069. Potency, µM (titrated, usually from 115 µM), hits mostly inhibitors. Fluorescence polarization, FITC-PTAP peptide/Tsg101, 20 min; further: potency means the concentration at half of the fitted maximal effect; 0% is about no effect
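The Tsg101 binding domain, at 10 uM final, is mixed with compound and a FITC peptide bearing the PTAP motif (50 nM final). After 20 min at r.t., polarization is measured; actives defined by CRC class, efficacy cut-off 60% inhibition.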
CLK4 KinaseGlo = confirmation of human CLK4 kinase inhibitors, SAR round 2; shares compounds with NTMT1 inh; recombinant Clk4, Kinase-Glo ATP luminescence, 4.5 h; Potency, µM (titrated, usually from 76.9 µM), inactives show at the highest dose activity, negative = inhibition, most hits filed as inhibitors; 90 compounds, 90% hits
Sfp qHTS opt = inhibits purified B. subtilis Sfp PPTase | shares compounds with NTMT1 inh | purified Sfp PPTase enzyme activity, qHTS | Potency, µM (series often up to 114 µM), for inactives: at the highest dose activity change, negative = inhibition, usual class: inhibitors | 230 compounds, 78% hits | AID 540350
HM489 growth = Sfp PPTase inhibitors: growth inhibition of B. subtilis HM489; AID 540353; B. subtilis HM489 (acpS-) growth, BacTiter-Glo, 5 h; Potency, µM (top dose mostly 114 µM), inactives show at the top dose activity change, negative = inhibition, most hits filed as inhibitors; shares compounds with NTMT1 inh; 220 compounds, 50% hits
Sfp PPTase gel = inhibitors of Bacillus subtilis Sfp PPTase, gel-based followup. Potency, µM (titrated, usually from 250 µM), for inactives: top-dose activity change, negative = inhibition, usual class: inhibitors. shares compounds with NTMT1 inh. purified Sfp PPTase, gel-based product detection. AID 540355. 220 compounds, 54% hits
Sfp inh SAR2 = inhibits B. subtilis Sfp PPTase in second SAR round; purified Sfp enzyme, PPTase activity, qHTS; Potency, µM (series often up to 57.1 µM), inactives show top-dose activity change, negative = inhibition, actives largely listed as inhibitors; shares compounds with NTMT1 inh; 230 compounds, 87% hits
HSD17B4 counter = counter-screen for HPGD inhibitors: human HSD17B4 inhibition; shares compounds with NTMT1 inh; Potency, µM (doses to about 57.1 µM), for inactives: top-dose activity change, negative = inhibition, hits mostly inhibitors; 230 compounds, 10% hits; purified HSD17B4, estradiol/NAD+, NADH fluorescence
ALDH1A1 inh = inhibits human ALDH1A1, off-target for HPGD inhibitors; shares compounds with NTMT1 inh; recombinant ALDH1A1, NADH fluorescence, propionaldehyde/NAD+; Potency, µM (top dose mostly 57.1 µM), for the others: at the highest dose activity change, negative = inhibition, hits mostly inhibitors; 230 compounds, 93% hits
The depositor's hits bear a star; i = inactive; u = inconclusive; x = no result given; ! = not active in a repeat; [ ] = remark or other dose. The sample as a whole holds a higher share of hits than the screen did. The call rests on the fitted dose curve; in most records, active means well fitted curve in the direction sought with a large enough effect; inconclusive means small, poorly fitted or top-dose-only effect, or another doubt; inactive means no such curve, though single readings can be large; an effect the other way counts as inactive or inconclusive.

SMILES	GALK inhibitor	B2AR arrestin ag	FH mod	GALC G270D act	NTMT1 inh	PTAP-TSG101 blk	others
Cc1cc2c(cc1NC(=O)c1ccccc1Cl)n(C)c(=O)c(=O)n2C	0.4%	i	-7.5%	i	-4.1%	i
COc1ccc(OC)c(CNC(=O)c2ccc3c(c2)c(C)c(C)n3Cc2ccc(Cl)cc2)c1	-1.0%	i	-18.1%	i	19.8%	i
C[C@H](NC(=O)Cc1cc(F)cc(F)c1)C(=O)N[C@H](C(=O)OC(C)(C)C)c1ccccc1	x	x	0.2%[53.3 µM]	x	5.9%	x
Cn1cc(C2=C(c3ccc(Cl)cc3Cl)C(=O)NC2=O)c2ccccc21	x	x	0.4%	x	2.4%	x
COc1ccnc(NC(=S)N2CCN(c3cccc(C(F)(F)F)n3)CC2)c1	x	x	x	x	u	x	Sfp qHTS opt=46.9µM*;HM489 growth=-15.1%;Sfp PPTase gel=u;Sfp inh SAR2=5.76µM*;HSD17B4 counter=23.8%;ALDH1A1 inh=8.57µM*
Cc1cc(C)nc(NC(=S)N2CCN(C3=Nc4ccccc4Oc4ccccc43)CC2)c1	x	x	x	x	50.1µM*	x	Sfp qHTS opt=3.32µM*;HM489 growth=u;Sfp PPTase gel=u;Sfp inh SAR2=5.13µM*;HSD17B4 counter=-17.1%;ALDH1A1 inh=24.1µM*
FC(F)(F)c1cccc(N2CCN(C(=S)Nc3cccnc3)CC2)c1	x	x	x	x	u	x	Sfp qHTS opt=u;HM489 growth=u;Sfp PPTase gel=-56.7%;Sfp inh SAR2=40.8µM*;HSD17B4 counter=-19.0%;ALDH1A1 inh=10.8µM*
Cc1ccc(CN(C)c2ncnc3ccc(-c4ccc(C(=O)O)o4)cc23)o1	x	x	x	x	2.0%	x	CLK4 KinaseGlo=0.519µM*
Cc1ccc(NS(=O)(=O)c2cccc(C(=O)Nc3nc(-c4ccccc4)cs3)c2)cc1	x	x	x	x	24.5%	x
